Experimental data from ChEMBL document CHEMBL1961873, “Compounds: GSK PKIS; Assays: Nanosyn kinase panel” (2012).

How the values were obtained:
[1] = biological target: T1, Inhibitor of nuclear factor kappa-B kinase subunit epsilon (Homo sapiens) (UniProt Q14164); settings: at 1 µM;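 also: reported values are averaged percent inhibition figures against human IKKε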
T1 sequence (whole entry): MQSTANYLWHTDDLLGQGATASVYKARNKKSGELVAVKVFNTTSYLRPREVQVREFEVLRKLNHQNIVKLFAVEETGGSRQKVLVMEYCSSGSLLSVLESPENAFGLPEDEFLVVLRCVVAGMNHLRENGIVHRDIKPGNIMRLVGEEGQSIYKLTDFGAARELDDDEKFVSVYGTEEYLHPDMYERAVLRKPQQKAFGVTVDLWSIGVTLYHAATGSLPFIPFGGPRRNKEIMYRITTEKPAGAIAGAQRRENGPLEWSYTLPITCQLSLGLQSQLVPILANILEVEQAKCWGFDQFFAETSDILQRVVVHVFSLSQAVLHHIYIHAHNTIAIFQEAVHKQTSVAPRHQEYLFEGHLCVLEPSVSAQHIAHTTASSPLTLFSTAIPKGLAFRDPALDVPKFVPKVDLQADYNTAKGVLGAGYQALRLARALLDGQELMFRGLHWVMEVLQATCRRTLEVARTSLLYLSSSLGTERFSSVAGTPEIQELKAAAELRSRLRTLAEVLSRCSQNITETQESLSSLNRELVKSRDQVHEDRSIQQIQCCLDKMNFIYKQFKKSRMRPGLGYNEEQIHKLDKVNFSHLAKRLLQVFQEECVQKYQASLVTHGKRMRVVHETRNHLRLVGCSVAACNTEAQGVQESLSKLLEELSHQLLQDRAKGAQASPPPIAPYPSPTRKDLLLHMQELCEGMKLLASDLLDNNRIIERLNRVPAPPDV

[2] = biological target: T2, Serine/threonine-protein kinase Nek1 (Homo sapiens) (UniProt Q96PY6); settings: at 0.1 µM
T2 sequence (whole entry): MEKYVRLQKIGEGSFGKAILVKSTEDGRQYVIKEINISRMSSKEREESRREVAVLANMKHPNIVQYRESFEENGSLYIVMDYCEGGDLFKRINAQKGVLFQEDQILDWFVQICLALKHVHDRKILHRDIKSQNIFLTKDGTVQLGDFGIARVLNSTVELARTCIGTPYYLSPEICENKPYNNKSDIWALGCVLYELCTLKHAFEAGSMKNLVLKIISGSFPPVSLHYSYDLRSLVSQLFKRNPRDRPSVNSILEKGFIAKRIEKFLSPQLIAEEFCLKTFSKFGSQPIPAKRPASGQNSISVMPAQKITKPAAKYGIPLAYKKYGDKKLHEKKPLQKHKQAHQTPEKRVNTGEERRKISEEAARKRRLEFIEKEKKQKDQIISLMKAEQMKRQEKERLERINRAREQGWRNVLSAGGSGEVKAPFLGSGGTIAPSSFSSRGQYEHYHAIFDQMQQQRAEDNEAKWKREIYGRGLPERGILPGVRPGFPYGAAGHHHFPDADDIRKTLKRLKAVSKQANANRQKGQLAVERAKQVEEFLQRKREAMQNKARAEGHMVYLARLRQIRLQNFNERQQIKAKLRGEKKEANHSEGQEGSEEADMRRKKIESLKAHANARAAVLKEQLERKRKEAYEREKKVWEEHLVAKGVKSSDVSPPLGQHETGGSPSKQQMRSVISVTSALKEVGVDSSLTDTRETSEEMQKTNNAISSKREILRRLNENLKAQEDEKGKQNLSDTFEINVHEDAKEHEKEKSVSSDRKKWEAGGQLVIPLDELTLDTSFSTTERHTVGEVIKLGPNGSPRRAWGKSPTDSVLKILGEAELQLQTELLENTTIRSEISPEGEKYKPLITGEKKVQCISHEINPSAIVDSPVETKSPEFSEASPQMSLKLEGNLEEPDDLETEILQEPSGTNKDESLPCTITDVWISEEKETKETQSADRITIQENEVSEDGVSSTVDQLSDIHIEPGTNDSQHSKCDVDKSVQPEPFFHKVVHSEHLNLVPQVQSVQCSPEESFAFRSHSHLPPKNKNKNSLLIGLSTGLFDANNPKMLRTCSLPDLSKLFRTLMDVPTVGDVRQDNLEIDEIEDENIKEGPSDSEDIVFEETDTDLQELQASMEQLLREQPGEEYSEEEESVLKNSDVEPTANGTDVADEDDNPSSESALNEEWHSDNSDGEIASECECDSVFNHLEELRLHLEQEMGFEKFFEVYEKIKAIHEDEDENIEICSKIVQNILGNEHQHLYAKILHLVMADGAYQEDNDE

[3] = biological target: T2, Serine/threonine-protein kinase Nek1 (Homo sapiens); settings: at 1 µM
[4] = biological target: T3, Serine/threonine-protein kinase Nek2 (Homo sapiens) (UniProt P51955); settings: at 0.1 µM
T3 sequence (whole entry): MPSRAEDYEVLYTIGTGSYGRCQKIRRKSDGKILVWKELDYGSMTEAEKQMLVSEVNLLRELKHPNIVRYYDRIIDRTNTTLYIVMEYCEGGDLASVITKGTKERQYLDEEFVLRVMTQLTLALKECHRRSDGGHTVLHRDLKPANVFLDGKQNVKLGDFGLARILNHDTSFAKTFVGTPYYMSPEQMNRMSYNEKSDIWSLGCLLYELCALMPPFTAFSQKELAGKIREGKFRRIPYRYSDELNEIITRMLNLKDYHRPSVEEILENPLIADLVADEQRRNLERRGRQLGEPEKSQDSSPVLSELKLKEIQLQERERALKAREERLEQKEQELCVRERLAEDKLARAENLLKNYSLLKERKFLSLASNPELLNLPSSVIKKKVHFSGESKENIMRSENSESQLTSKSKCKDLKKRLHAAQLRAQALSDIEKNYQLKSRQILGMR

[5] = biological target: T3, Serine/threonine-protein kinase Nek2 (Homo sapiens); settings: at 1 µM
[6] = biological target: Serine/threonine-protein kinase Nek6 (Homo sapiens) (UniProt Q9HC98); settings: at 0.1 µM
[7] = biological target: Serine/threonine-protein kinase Nek6 (Homo sapiens) (UniProt Q9HC98); settings: at 1 µM
[8] = biological target: Serine/threonine-protein kinase Nek7 (Homo sapiens) (UniProt Q8TDX7); settings: at 0.1 µM
[9] = biological target: Serine/threonine-protein kinase Nek7 (Homo sapiens) (UniProt Q8TDX7); settings: at 1 µM
[10] = biological target: T4, Serine/threonine-protein kinase Nek9 (Homo sapiens) (UniProt Q8TD19); settings: at 0.1 µM
T4 sequence (whole entry): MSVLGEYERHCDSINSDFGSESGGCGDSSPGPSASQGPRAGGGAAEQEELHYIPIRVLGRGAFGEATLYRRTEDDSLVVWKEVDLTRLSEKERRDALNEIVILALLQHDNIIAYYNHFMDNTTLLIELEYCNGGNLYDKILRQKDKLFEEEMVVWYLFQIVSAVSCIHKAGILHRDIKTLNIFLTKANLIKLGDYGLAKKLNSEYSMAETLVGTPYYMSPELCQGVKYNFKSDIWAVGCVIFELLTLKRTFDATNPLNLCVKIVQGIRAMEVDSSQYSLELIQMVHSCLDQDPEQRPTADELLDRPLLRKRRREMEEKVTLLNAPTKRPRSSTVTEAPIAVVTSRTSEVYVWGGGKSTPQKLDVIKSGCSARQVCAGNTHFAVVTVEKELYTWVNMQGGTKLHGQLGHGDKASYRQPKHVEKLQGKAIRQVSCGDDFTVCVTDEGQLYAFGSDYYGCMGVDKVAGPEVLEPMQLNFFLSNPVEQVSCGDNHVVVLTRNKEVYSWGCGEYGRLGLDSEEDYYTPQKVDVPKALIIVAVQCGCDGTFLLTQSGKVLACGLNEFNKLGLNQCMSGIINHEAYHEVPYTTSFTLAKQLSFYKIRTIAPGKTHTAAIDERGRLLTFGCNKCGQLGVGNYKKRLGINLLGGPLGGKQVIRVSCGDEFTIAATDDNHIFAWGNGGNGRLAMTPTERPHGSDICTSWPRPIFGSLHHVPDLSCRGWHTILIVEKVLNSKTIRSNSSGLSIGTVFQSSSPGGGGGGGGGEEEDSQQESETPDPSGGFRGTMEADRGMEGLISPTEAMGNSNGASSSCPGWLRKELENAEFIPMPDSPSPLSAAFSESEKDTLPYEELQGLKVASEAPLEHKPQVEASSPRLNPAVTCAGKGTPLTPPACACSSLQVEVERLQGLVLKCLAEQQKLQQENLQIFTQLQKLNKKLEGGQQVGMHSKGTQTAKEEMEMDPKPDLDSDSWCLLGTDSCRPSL

[11] = biological target: T4, Serine/threonine-protein kinase Nek9 (Homo sapiens); settings: at 1 µM
[12] = biological target: Serine/threonine-protein kinase PLK1 (Homo sapiens) (UniProt P53350); settings: at 0.1 µM
[13] = biological target: Serine/threonine-protein kinase PLK1 (Homo sapiens) (UniProt P53350); settings: at 1 µM
[14] = biological target: T5, Dual specificity protein kinase TTK (Homo sapiens) (UniProt P33981); settings: at 0.1 µM
T5 sequence (whole entry): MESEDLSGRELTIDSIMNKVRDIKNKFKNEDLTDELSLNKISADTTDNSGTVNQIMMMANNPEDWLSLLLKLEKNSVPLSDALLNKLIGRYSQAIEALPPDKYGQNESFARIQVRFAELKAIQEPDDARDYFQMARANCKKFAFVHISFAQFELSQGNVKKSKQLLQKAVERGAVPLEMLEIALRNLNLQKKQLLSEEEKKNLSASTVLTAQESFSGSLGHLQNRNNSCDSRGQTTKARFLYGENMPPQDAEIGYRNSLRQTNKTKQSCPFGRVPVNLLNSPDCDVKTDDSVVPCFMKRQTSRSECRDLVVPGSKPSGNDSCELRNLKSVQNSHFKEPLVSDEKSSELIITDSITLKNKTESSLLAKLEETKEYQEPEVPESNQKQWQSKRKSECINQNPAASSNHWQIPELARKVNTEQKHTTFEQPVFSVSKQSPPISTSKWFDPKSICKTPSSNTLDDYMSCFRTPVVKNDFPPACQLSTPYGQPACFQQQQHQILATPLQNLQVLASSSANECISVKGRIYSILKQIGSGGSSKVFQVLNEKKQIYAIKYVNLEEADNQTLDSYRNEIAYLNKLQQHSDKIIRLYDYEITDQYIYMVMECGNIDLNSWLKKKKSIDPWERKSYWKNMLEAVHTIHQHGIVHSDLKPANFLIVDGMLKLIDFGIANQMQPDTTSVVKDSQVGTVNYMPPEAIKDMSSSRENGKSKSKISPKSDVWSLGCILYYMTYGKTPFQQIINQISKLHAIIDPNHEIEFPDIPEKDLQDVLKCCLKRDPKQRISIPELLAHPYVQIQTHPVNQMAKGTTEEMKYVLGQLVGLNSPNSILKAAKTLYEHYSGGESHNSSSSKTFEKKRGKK

[15] = system: T6, Receptor-type tyrosine-protein kinase FLT3 (Homo sapiens), P36888 [D835Y]; settings: at 1 µM
T6 sequence (whole entry): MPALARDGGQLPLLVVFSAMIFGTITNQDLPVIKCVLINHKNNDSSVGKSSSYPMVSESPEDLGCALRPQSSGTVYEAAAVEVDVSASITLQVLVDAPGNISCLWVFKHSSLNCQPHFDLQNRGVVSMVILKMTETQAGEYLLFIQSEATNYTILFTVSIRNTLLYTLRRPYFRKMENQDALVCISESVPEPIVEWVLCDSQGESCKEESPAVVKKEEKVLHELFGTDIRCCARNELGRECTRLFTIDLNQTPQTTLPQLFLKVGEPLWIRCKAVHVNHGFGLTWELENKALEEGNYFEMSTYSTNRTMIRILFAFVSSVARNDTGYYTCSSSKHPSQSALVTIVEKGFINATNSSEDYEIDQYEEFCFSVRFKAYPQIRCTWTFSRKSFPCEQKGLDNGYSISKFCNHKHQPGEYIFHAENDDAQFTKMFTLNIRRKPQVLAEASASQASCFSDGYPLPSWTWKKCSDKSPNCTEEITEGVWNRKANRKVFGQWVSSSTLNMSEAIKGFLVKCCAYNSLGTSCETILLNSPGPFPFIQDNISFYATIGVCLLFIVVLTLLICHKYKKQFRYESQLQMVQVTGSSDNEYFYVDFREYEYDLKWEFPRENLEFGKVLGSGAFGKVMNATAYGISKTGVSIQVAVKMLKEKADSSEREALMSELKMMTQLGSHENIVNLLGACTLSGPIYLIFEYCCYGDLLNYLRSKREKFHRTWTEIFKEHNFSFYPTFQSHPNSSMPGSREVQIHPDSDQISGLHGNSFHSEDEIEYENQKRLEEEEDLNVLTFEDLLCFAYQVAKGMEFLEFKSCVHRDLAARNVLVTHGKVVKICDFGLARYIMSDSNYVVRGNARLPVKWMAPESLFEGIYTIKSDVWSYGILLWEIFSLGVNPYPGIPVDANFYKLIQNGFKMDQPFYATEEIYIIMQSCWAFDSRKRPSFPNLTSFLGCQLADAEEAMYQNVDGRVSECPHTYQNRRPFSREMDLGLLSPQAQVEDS

[16] = biological target: Vascular endothelial growth factor receptor 3 (Homo sapiens) (UniProt P35916); settings: at 0.1 µM
[17] = biological target: Vascular endothelial growth factor receptor 3 (Homo sapiens) (UniProt P35916); settings: at 1 µM
[18] = biological target: Macrophage colony-stimulating factor 1 receptor (Homo sapiens) (UniProt P07333); settings: at 0.1 µM
[19] = biological target: Macrophage colony-stimulating factor 1 receptor (Homo sapiens) (UniProt P07333); settings: at 1 µM
[20] = biological target: Tyrosine-protein kinase Fyn (Homo sapiens) (UniProt P06241); settings: at 0.1 µM
Tyrosine-protein kinase Fyn (Homo sapiens), sequence (P06241 2-537 limits assumed): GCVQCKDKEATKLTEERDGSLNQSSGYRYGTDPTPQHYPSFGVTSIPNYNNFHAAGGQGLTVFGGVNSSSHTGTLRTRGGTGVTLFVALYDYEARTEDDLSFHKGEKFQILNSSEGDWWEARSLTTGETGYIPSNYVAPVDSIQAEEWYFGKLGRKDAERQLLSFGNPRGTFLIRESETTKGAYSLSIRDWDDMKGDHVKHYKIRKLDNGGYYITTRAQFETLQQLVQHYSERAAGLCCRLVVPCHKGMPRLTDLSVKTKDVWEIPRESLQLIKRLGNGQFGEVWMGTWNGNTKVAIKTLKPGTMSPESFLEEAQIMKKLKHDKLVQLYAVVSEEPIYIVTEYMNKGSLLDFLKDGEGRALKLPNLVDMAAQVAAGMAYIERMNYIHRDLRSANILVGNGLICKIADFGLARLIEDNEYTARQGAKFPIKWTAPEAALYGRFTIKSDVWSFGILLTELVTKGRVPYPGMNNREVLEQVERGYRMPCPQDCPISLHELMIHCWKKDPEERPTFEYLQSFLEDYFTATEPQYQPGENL

Serine/threonine-protein kinase Nek7 (Homo sapiens), sequence (Q8TDX7 whole entry, looked up): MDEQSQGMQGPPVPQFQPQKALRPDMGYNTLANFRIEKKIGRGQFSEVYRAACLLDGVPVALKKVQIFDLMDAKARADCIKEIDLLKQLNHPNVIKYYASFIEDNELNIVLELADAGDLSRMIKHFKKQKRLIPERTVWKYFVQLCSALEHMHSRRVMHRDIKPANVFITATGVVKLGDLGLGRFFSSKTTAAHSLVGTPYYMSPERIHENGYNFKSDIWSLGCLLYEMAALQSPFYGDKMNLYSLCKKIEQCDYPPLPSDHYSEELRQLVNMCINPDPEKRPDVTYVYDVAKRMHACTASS
Macrophage colony-stimulating factor 1 receptor (Homo sapiens), sequence (P07333 whole entry): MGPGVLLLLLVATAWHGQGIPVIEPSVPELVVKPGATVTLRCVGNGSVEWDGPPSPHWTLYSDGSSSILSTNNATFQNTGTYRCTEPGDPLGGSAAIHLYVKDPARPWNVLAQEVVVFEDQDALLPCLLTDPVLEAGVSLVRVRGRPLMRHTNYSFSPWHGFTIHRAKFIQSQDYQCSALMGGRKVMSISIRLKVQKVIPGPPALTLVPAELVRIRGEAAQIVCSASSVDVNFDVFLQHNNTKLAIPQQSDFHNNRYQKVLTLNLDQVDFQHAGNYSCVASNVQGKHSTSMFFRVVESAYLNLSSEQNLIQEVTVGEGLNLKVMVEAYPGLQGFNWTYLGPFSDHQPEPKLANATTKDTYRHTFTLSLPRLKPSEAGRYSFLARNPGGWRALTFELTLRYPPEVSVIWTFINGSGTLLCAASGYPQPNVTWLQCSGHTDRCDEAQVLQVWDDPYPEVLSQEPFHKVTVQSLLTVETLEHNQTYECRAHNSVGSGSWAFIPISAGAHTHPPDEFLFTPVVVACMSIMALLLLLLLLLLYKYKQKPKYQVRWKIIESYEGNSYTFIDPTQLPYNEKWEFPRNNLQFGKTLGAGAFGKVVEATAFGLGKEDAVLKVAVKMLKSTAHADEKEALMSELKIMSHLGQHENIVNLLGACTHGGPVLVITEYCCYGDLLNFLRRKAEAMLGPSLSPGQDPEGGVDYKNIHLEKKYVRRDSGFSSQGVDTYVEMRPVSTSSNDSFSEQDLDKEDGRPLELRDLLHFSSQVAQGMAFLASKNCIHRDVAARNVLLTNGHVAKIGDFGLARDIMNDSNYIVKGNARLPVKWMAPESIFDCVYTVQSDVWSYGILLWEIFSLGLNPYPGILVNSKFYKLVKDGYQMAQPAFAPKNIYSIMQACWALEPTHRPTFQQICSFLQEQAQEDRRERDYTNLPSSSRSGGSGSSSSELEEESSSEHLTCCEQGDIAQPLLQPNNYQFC
Serine/threonine-protein kinase Nek6 (Homo sapiens), sequence (Q9HC98 whole entry): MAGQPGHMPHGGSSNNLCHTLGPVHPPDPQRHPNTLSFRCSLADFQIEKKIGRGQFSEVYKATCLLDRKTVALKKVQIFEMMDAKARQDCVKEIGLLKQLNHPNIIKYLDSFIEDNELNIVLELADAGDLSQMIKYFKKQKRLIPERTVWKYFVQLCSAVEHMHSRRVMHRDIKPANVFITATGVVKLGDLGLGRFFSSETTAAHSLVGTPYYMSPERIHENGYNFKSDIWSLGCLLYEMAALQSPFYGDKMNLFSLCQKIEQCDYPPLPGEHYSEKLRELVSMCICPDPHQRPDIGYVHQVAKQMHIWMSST
Serine/threonine-protein kinase PLK1 (Homo sapiens), sequence (P53350 whole entry): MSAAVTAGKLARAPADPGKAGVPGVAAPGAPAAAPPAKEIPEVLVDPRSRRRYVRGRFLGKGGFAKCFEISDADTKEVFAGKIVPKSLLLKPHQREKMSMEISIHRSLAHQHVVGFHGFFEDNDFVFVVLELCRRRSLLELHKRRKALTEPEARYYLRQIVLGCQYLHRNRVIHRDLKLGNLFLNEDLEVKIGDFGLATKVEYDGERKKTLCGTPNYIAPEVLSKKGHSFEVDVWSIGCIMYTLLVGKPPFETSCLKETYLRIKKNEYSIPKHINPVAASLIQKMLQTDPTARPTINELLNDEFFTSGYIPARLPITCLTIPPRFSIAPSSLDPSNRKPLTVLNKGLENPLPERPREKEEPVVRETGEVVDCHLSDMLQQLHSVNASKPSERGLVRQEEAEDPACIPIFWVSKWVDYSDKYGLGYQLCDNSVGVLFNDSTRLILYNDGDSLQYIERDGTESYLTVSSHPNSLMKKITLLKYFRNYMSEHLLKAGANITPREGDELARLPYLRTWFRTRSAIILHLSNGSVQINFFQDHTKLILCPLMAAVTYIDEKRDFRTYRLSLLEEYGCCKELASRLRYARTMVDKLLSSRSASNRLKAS
Vascular endothelial growth factor receptor 3 (Homo sapiens), sequence (P35916 whole entry): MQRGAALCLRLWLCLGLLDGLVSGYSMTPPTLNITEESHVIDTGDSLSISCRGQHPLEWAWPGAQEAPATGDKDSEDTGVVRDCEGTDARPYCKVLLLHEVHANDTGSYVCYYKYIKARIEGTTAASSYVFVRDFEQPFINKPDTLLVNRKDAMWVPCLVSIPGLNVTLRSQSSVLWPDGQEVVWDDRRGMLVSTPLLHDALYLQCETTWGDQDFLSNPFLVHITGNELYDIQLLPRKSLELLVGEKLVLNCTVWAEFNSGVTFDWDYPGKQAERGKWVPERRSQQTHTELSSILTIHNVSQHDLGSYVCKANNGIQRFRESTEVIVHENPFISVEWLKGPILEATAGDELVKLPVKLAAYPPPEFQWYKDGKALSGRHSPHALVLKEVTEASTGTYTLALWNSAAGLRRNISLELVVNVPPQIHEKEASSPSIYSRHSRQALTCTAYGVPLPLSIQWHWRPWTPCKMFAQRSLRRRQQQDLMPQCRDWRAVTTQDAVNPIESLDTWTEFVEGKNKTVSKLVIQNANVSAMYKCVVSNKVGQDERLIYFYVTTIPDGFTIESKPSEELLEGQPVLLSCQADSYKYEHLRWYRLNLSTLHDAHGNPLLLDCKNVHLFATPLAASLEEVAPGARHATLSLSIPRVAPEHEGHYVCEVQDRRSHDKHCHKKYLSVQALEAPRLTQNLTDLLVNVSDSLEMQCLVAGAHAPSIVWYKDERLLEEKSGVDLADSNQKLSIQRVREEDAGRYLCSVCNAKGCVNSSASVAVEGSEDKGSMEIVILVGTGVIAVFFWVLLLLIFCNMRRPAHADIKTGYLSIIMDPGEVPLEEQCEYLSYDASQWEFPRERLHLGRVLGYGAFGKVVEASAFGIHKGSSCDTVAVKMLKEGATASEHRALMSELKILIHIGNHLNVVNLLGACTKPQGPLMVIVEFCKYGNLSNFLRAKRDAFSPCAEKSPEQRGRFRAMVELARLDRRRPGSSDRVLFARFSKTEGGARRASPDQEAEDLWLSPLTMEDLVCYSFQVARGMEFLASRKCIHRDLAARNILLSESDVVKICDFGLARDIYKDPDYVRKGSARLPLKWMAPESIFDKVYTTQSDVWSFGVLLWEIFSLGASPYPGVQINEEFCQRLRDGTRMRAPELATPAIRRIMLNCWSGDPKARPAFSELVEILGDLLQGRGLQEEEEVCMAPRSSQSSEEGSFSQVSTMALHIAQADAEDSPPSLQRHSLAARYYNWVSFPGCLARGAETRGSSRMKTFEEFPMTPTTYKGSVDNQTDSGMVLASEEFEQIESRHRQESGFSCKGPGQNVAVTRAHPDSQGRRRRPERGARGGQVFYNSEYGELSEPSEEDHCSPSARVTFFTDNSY

Compound | inhibition [1] [%] | inhibition [2] [%] | inhibition [3] [%] | inhibition [4] [%] | inhibition [5] [%] | inhibition [6] [%] | inhibition [7] [%] | inhibition [8] [%] | inhibition [9] [%] | inhibition [10] [%] | inhibition [11] [%] | inhibition [12] [%] | inhibition [13] [%] | inhibition [14] [%] | inhibition [15] [%] | inhibition [16] [%] | inhibition [17] [%] | inhibition [18] [%] | inhibition [19] [%] | inhibition [20] [%]
COc1cc(Nc2ncc(-c3ccccc3)o2)cc(OC)c1 | 10.9 | 1.83 | 4.11 | 5.36 | 5.95 | 3.13 | 1.56 | 3.14 | 5.01 | 10.4 | 7.35 | 4.62 | 2.5 | 10 | 36.7 | 1.25 | 9.4 | 14.5 | 56.3 | 2.7
O=C(O[C@H]1CN[C@H](C#Cc2cc3ncnc(Nc4ccc5c(ccn5Cc5cc(F)ccc5F)c4)c3s2)C1)N1CCOCC1 | 3.8 | 2.94 | 1.91 | 2.01 | 7.68 | 4.81 | 1.23 | 4.67 | 3.63 | 4.24 | 12.3 | 4.51 | 10.8 | 11 | -1.27 | 4.34 | 4.77 | 2.09 | 15.5 | 4.48
CNC(=O)c1ncccc1Nc1nc(Nc2cc3c(cc2OC)CCCN3C(=O)CN(C)C)nc2[nH]ccc12 | 10.1 | 0.87 | 2.58 | 4.37 | 3.89 | 2.87 | -0.46 | 3.53 | 7.42 | 5.86 | 8.8 | 79.8 | 92.8 | 12.8 | 2.75 | 2.84 | 2.27 | 7.05 | 3.9 | 1.75
